Bioassay records as filed in PubChem.
Most compounds without a hit are left out; they make up all but 9.9% or so of the library.
KB-3-1 tox: qHTS assay for MDR1-selective chemotherapeutics: Primary screen using the parental adenocarcinoma cell KB-3-1. 400,000 tested, 1.4% active. KB-3-1 viability, CellTiter-Glo ATP luminescence, 72 h. Potency, µM (doses to about 46.1 µM), actives largely listed as cytotoxic; also: potency is read from the fitted curve at half-maximal effect; % is scaled to controls: 0 for no effect and ±100 for the full control effect; nearly all actives have a fitted effect of over 60% in size
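72 h, 37 °C compound treatment of KB-3-1 parental cells; CellTiter-Glo added, 10 min, luminescence read. Data corrected against DMSO-only plates and normalized before curve fitting.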
MCF10A rerep: A quantitative high throughput screen for small molecules that induce DNA re-replication in MCF 10a normal breast cells; MCF 10A DNA re-replication, Hoechst nuclear intensity, 48 h; Potency, µM (doses to about 46.1 µM), for inactives: top-dose activity, positive = re-replication, usual class: activators; 350,000 tested, 2.9% active; AID 624296, 2012; also: potency is read from the fitted curve at half-maximal effect; % of control where 0% means no effect; nearly all actives have a fitted effect of over 50% in size
KB-V1 cytotox: qHTS assay for MDR1-selective chemotherapeutics: Primary screen using the drug-selected MDR subline cells KB-V1 | KB-V1 MDR cells viability, CellTiter-Glo, 72 h | Potency, µM (highest dose often 46.1 µM), usual class: cytotoxic | 400,000 tested, 3.4% active | AID 1347076, 2019; also: potency is read from the fitted curve at half-maximal effect; % is scaled to controls: 0 for no effect and ±100 for the full control effect; nearly all actives have a fitted effect of over 60% in size
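Readout: CellTiter-Glo luminescence, 10 min after addition. Cells: KB-V1 MDR subline, 72 h at 37 degrees C with compound. Analysis: corrected, normalized data fitted to concentration-effect curves.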
IL1B secr inh: qHTS for Inhibitors of Inflammasome Signaling: IL-1-beta AlphaLISA Primary Screen; THP-1 LPS/ATP IL-1B secretion, AlphaLISA, 16 h; hits give low values; activity change, % at 57.5 µM; 360,000 tested, 4.7% active; in the data active = activity change below about -50%; inconclusive = mostly about -30% to -49%; also: % is scaled to controls: 0 for no effect and ±100 for the full control effect
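Secreted IL-1B measured by AlphaLISA bead assay after 16 h compound exposure of THP-1 cells; compounds (final up to 57.5 uM) added 1 h before LPS (250 ng/mL) and ATP (1.25 mM) stimulation; lower signal means less secretion.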
SW480 rerep: A quantitative high throughput screen for small molecules that induce DNA re-replication in SW480 colon adenocarcinoma cells; SW480 DNA re-replication, Hoechst DNA content imaging, 48 h; Potency, µM (titrated, usually from 46.1 µM), for the others: at the highest dose re-replication activation, hits mostly activators; 340,000 tested, 1.8% active; also: potency is read from the fitted curve at half-maximal effect; % of control where 0% means no effect; nearly all actives have a fitted effect of over 55% in size
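Quantitative HTS format with DMSO vehicle controls; 48 hr drug incubation at 37 C, then 40 min Hoechst staining and scanning imager measurement at 405 nm excitation.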
* marks the source's active call; other numbers are inactive results; i = inactive; ? = inconclusive; nt = no result given. Unless noted, calls follow the shape of the dose curve; as a rule, active = well fitted curve in the direction sought with a large enough effect; inconclusive = small, poorly fitted or top-dose-only effect, or another doubt; inactive = no such curve, though single readings can be large; an effect the other way counts as inactive or inconclusive.

SMILES | KB-3-1 tox | MCF10A rerep | KB-V1 cytotox | IL1B secr inh | SW480 rerep
CCOc1ccc(C(C(=O)NCC2CCCO2)N(C(=O)c2snc(C(N)=O)c2N)c2ccccc2F)cc1 (stereo not given) | i | ? | i | -72* | 23%
Cc1cc(Cl)ccc1OCC(=O)Nc1ccccc1N1CCOCC1 | ? | 21% | 15µM* | -9 | 1%
Cc1ccccc1-n1c(SCC(=O)NCc2cccs2)nc2ccccc2c1=O | i | 3% | 5.8µM* | -10 | 10%
CCOC(=O)c1nc(C)sc1-c1ccnn1S(=O)(=O)c1cccc(Cl)c1 | i | ? | i | nt | -52%
Brc1ccsc1/C=N/Nc1ccccc1 | i | 3% | i | -7 | -3%
CCOC(=O)COc1cccc2c(=O)n(CC(=O)NCCc3ccccc3)ccc12 | i | 4% | i | -1 | -17%
Cc1ccc2ncc3c(-c4ccc(F)cc4)nn(CC(=O)Nc4ccccc4C)c3c2c1 | i | nt | i | nt | nt
CC1CN(C(=O)/C=C/c2ccc([N+](=O)[O-])s2)CC(C)O1 (stereo not given) | ? | ? | 8.2µM* | -23 | 8.2µM*
COc1ccc(/C=C2\C=Cc3ccccc32)cc1OC | i | nt | i | nt | nt
CCOC(=O)C1=C(C)N2C(=C(C#N)[C@@H]1c1ccc(C(=O)OC)cc1)SC[C@@]2(O)C(C)(C)C | i | 21µM* | ? | 54 | ?
Cc1ccc(S(=O)(=O)Nc2cc3c(cc2C)n(C)c(=O)c(=O)n3C)cc1 | i | nt | i | nt | nt
O=C1N[C@@H](Cc2ccccc2)COC(=O)[C@@H](Cc2ccc(F)cc2)C/C=C\C[C@@H]1CC(=O)N(CCO)Cc1ccccc1 | ? | 23µM* | ? | ? | ?
CN1CCN(c2cccc(Nc3nn4c(=O)c5ccc(F)cc5nc4s3)c2)CC1 | i | nt | i | nt | nt
Cc1nc2ccc(NS(=O)(=O)c3ccc(Br)cc3)cc2s1 | 23µM* | -4% | i | 10 | 2%
Cc1cc(C)cc(OCC(O)CN2CCC(CN3C(=O)c4cccc5cccc(c45)C3=O)CC2)c1 (stereo not given) | ? | ? | 5.8µM* | -81* | 17%
COc1ccc(/C=N/NC(=O)c2cccc3ccccc23)c(OC)c1OC | ? | 15µM* | ? | 6 | -14%
COc1ccc2c(c1OC)C(=O)N1c3cccc(Cl)c3C(=O)OC21 (stereo not given) | i | 1.3µM* | i | -9 | 0.65µM*
CCOc1ccc(-c2nnc(SCC(=O)Nc3ccc4c(c3)c3ccccc3n4CC)n2N)cc1 | i | 10µM* | i | -16 | ?
CN(CC(=O)Nc1cccc(C#N)c1)S(=O)(=O)c1cc2c(cc1Cl)NC(=O)CO2 | i | nt | i | nt | nt
OCCn1c(-c2ccc(F)cc2)csc1=Nc1ccccc1 | ? | ? | i | -53* | 0%
O=C(NCCc1ccccc1)c1sc2ncccc2c1-n1cccc1 | ? | nt | i | nt | nt
CCOc1ccc(CCNC(=O)c2cccc(-n3cnnn3)c2)cc1OCC | i | 2% | 18µM* | 32 | -2%
O=C(NCCN1CCOCC1)c1ccc(/C=C2\Sc3ccccc3N(Cc3ccccc3F)C2=O)cc1 | i | ? | ? | -5 | 18µM*
COC(=O)c1ccccc1NC(=O)c1cnc2c(-c3cccc(C)c3)c(C)nn2c1C | i | nt | ? | nt | nt
COc1cc(/C=C(\C#N)C(=O)N2CCOCC2)cc(Br)c1O | i | 0% | i | 18 | -115%
OC(CNCc1ccccc1)COc1ccccc1 (stereo not given) | i | -2% | i | 0 | 7%
S=C(NCCN1CCOCC1)Nc1ccc(-c2nc3ccccc3[nH]2)cc1 | ? | 1µM* | i | 0 | -1%
